Experimental data as given in PubChem BioAssay AID720700 (The Scripps Research Institute Molecular Screening Center, 2013).
Hit rate of the full screen: of about 370,000 compounds, about 3,100 (0.84%) were called active. The sample holds actives, similar compounds and a random draw of the others, so the mix is not that of the screen. Rule as the data show it: active = inhibition above about 9.5%; inactive = the rest.

Each molecule was assayed against 1-phosphatidylinositol 4,5-bisphosphate phosphodiesterase gamma-1 (Homo sapiens) (UniProt P19174) (assay: PLC-gamma1 enzyme inhibitors, primary screen, biochemical, fluorescence, purified enzyme (AID 720700)). Conditions: purified PLC-gamma1, fluorogenic substrate, at 12.2 µM, stronger effect = higher value.
1-phosphatidylinositol 4,5-bisphosphate phosphodiesterase gamma-1 (Homo sapiens), sequence (P19174 whole entry, looked up): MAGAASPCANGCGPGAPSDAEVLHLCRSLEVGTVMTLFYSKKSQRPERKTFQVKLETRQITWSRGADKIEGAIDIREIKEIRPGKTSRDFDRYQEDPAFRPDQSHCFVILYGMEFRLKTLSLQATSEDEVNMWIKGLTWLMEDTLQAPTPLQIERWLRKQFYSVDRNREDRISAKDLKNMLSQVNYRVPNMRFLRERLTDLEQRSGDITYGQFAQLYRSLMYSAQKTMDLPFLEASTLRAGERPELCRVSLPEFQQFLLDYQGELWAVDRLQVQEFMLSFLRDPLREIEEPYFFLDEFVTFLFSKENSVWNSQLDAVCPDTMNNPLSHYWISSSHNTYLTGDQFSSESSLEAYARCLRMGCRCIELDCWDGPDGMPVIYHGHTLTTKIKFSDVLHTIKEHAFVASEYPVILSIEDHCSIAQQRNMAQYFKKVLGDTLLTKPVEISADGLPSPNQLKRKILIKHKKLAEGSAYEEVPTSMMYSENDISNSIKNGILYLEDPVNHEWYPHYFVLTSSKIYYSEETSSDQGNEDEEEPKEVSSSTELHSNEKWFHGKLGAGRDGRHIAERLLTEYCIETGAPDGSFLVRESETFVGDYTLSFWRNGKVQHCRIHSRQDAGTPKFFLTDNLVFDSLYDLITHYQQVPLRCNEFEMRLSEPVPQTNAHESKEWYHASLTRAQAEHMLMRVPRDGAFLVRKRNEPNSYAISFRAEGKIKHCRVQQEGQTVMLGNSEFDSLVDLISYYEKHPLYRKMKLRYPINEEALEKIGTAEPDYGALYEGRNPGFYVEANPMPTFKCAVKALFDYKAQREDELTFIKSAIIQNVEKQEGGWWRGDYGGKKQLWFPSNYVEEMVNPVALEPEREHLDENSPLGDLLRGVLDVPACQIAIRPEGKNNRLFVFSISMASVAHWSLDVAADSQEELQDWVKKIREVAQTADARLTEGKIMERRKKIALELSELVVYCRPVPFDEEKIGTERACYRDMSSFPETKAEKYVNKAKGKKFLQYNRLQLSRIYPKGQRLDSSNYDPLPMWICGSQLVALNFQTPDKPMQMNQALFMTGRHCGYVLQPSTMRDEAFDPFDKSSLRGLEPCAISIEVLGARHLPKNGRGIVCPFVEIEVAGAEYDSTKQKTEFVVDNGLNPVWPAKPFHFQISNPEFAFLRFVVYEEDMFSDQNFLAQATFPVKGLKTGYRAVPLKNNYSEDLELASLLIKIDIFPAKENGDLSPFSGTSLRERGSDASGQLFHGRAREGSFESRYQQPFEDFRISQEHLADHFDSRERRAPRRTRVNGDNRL
For CCn1c(SCC(=O)Nc2ccc(Br)cc2)nc2sc3c(c2c1=O)CCN(C)C3, the inhibition was -70.8% (inactive).
CCOC(=O)[C@]12CCCCC/C=C\1N(Cc1ccc(OC)cc1)C(=O)[C@H]2CC(=O)NCc1ccc(C)o1 was tested, and the inhibition was 0.82% (inactive).
For COC(=O)C[C@@H]1CC[C@@H]2[C@@H](COc3ccc(NC(=O)Nc4ccc(F)c(F)c4)cc3C(=O)N2C)O1, the inhibition was 1.9% (inactive).
With O=C(c1ccc2c(c1)OCO2)N1CCNc2ccccc2C1 the inhibition was 9.9% (active).
In the case of CC(C)Cn1cnc2c1c(=O)n(CC(O)c1ccccc1)c(=O)n2CC(C)C (configuration not stated), the inhibition is reported as 16.4% (active).
With CC1(C)Cc2cccc(OCC(=O)Nc3nccs3)c2O1 the inhibition was 0.31% (inactive).
With CC(=O)N1CCN(CC(c2ccccc2)c2ccccc2)CC1 the inhibition was -0.45% (inactive).
In the case of COc1ccc(C(=O)Nc2c(N)nc(SCC(=O)Nc3ccc(C(C)=O)cc3)[nH]c2=O)cc1, the inhibition is reported as -0.47% (inactive).
O=C(Nc1ccccc1)N1CCN(Cc2nc3ccccc3c(=O)[nH]2)CC1 was tested, and the inhibition was -0.51% (inactive).
In the case of CN(CC(=O)NC1CCCCC1)S(=O)(=O)c1cccc2cccnc12, the inhibition is reported as -1.31% (inactive).
For COCCNC(=O)C(c1ccc(C)cc1)N(C(=O)CCC(=O)Nc1ccccn1)c1cccc(C)c1 (configuration not stated), the inhibition was 5.63% (inactive).
With COCCCNC(=O)C1CC(=O)N(c2ccc(C)cc2)C1 (configuration not stated) the inhibition was -0.12% (inactive).
Cc1ccccc1CS(=O)(=O)Cc1ccc(C(=O)Nc2ccc(Cl)cc2)o1 was tested, and the inhibition was -2.55% (inactive).
For O=C(/C=C/c1c(F)cccc1Cl)Nc1nn[nH]n1, the inhibition was 12.5% (active).
For NC1=NN(c2cccc(C(=O)O)c2)C(=O)C1, the inhibition was 18.9% (active).
COc1ccc(CCNC(=O)COC(=O)Cc2cccc(F)c2)cc1 was tested, and the inhibition was -3.08% (inactive).
For Cc1ccc(S(=O)(=O)Cn2nnnc2CN2CCN(Cc3ccc4c(c3)OCO4)CC2)cc1, the inhibition was 10.9% (active).
With Cc1ccc(CCN2CC(C(=O)NCCc3ccccc3)CC2=O)cc1 (configuration not stated) the inhibition was 7.32% (inactive).
For COC(=O)c1cc(S(=O)(=O)N2CCN(C(=O)C3CCCO3)CC2)cn1C (configuration not stated), the inhibition was 0.5% (inactive).
For CCCCn1c(CN2CCN(CCO)CC2)nc2ccccc21, the inhibition was 0.96% (inactive).
In the case of Cc1cccc([C@@H]2[C@@H]3C(=O)N(Cc4ccccc4)C(=O)[C@@H]3[C@]3(Cc4ccc(Cl)cc4)C(=O)N(c4cccc(Cl)c4)C(=O)N23)c1, the inhibition is reported as 11.3% (active).
For CC(C)n1c(CN2CCN(Cc3ccccc3)CC2)nc2ccccc21, the inhibition was 9.89% (active).
In the case of O=C(NCc1ccccc1)[C@@H]1CCCN1C(=O)[C@H]1CCCN1C(=O)c1cccc(Cl)c1, the inhibition is reported as 0.25% (inactive).
For CCCCC(=O)N[C@@H]1CC[C@@]23CCCN2C(=O)CCC[C@H]3[C@H]1C, the inhibition was 0.85% (inactive).
COc1cc(OC)nc(S(C)(=O)=O)n1 was tested, and the inhibition was 16.5% (active).
With CCOC(=O)C1=C(C)NC2=C(C(=O)CC(C)(C)C2)C1c1ccc2c(c1)OCO2 (configuration not stated) the inhibition was -75.8% (inactive).
For Cc1ccc(C(=O)NC2CCN(C(=O)N3CCOCC3)CC2)cc1, the inhibition was 4.32% (inactive).
With COC(=O)C1CN(Cc2cn(Cc3ccc(F)cc3)nn2)CCS(=O)(=O)N1Cc1ccc(Cl)cc1 (configuration not stated) the inhibition was 0.64% (inactive).
For N#C[C@]1(S(=O)(=O)c2ccccc2)C[C@@H]2ON=C(c3cccc(Br)c3)[C@@H]2C1, the inhibition was 9.78% (active).
In the case of Oc1oc(-c2ccccc2Br)nc1/C=N/c1ccccn1, the inhibition is reported as -17.6% (inactive).
In the case of C=CCN1C(=O)[C@@H](CC(=O)N2CCN(C(=O)OCC)CC2)[C@]2(C(=O)OCC)CCCCC/C=C/12, the inhibition is reported as -1.67% (inactive).
O=C(NCc1ccc(Cl)cc1)C1CCCN(c2nc3ccccc3o2)C1 (configuration not stated) was tested, and the inhibition was 1.63% (inactive).
For COc1cc(/C=C/C(=O)n2cnc3ccccc32)cc(OC)c1OC, the inhibition was -0.84% (inactive).
CCOC(=O)Nc1ccc2c(c1)N(C(=O)CCCl)c1ccccc1[S@]2=O was tested, and the inhibition was -0.45% (inactive).
With CC1(C(=O)NCc2ccccc2)CSCC(=O)N1CCCn1ccnc1 (configuration not stated) the inhibition was 0.21% (inactive).
In the case of CCCC(C)c1nnc(NC(=O)C2CC(=O)N(c3ccc(OCC)cc3)C2)s1 (configuration not stated), the inhibition is reported as 4.32% (inactive).
In the case of O=c1c2ccccc2nnn1CSc1nnnn1-c1ccccc1, the inhibition is reported as 2.24% (inactive).
In the case of COc1cccc(CSc2nnc(-c3cccnc3)n2Cc2ccccc2)c1, the inhibition is reported as -0.88% (inactive).
O=C(O)C1CCCCC1C(=O)N1CCN(S(=O)(=O)c2ccc(F)cc2)CC1 (configuration not stated) was tested, and the inhibition was 4.99% (inactive).
In the case of O=c1c([N+](=O)[O-])cccn1Cc1ccc(F)cc1Cl, the inhibition is reported as 3.37% (inactive).
COc1ccc(-c2ccc(CNCCCN3CCOCC3)o2)cc1Cl was tested, and the inhibition was 1.38% (inactive).
In the case of Cc1ccc(N2CC(C(=O)NCCS(=O)(=O)N3CCN(c4ccccc4)CC3)CC2=O)cc1 (configuration not stated), the inhibition is reported as 10.4% (active).
With COc1ccc(N2CCN(CCNS(=O)(=O)c3ccc([N+](=O)[O-])cc3)CC2)cc1 the inhibition was -0.14% (inactive).
For O=C(Cn1nnc2ccccc2c1=O)NCc1ccc(Cl)cc1, the inhibition was 6.08% (inactive).
For Cc1cc(C)cc(NS(=O)(=O)c2ccc(Oc3ncc(C(F)(F)F)cc3Cl)cc2)c1, the inhibition was -1.75% (inactive).
For COc1cccc(/C=C2\CC3(OC(C)=O)CCCN2C3)c1 (configuration not stated), the inhibition was -1.03% (inactive).
With CSc1ccc(C=Nn2c(-c3ccc(F)cc3)n[nH]c2=S)cc1 the inhibition was 3.12% (inactive).
In the case of COc1ccc(C2C(C(C)=O)=C(O)C(=O)N2c2nccs2)cc1 (configuration not stated), the inhibition is reported as -25.2% (inactive).
For C=CCN1C(=O)[C@H](CC(=O)NCCCN2CCCC2=O)[C@@]2(C(=O)OCC)CCCC=C12, the inhibition was -1.95% (inactive).
With CC12c3ccccc3C(c3ccccc31)C1C(=O)N(Cc3cccnc3)C(=O)C12 (configuration not stated) the inhibition was 1.04% (inactive).
CC(C)(C)c1ccc(CSc2nnc(-c3cccs3)o2)cc1 was tested, and the inhibition was 0.5% (inactive).
For C=CCN(c1ccc(Cl)cc1)S(=O)(=O)c1cccc(C(=O)OCC(=O)N(C)C)c1, the inhibition was 14% (active).
With CCOC(=O)[C@@]12CCC3=C1N(CCC3)C(=O)[C@H](CC(=O)N1CCN(C(=O)c3ccco3)CC1)C2 the inhibition was -1.32% (inactive).
For CCOc1ccc(N(CC(=O)Nc2c(C)n(C)n(-c3ccccc3)c2=O)S(=O)(=O)c2ccc(Cl)s2)cc1, the inhibition was 1.1% (inactive).
With N#Cc1c(NC(=O)c2ccc(N3CCOCC3)c([N+](=O)[O-])c2)sc2c1CCCC2 the inhibition was 3.4% (inactive).
CCCCNC(=O)C[C@@H]1C(=O)N(CCc2ccc(Cl)cc2)C2=CCCC[C@]21C(=O)OCC was tested, and the inhibition was 1.96% (inactive).
In the case of Oc1ccc(/C=C/c2c(F)cccc2F)c2cccnc12, the inhibition is reported as -12.7% (inactive).
For COc1ccccc1C(=O)N1CCNC(=O)C1CC(=O)Nc1ccc(Cl)cc1 (configuration not stated), the inhibition was 7.83% (inactive).
With Cc1ccc(NC(=S)N(Cc2ccco2)C(C)c2cccs2)cc1 (configuration not stated) the inhibition was 9.84% (active).
Cc1ccc(CN2CCCCC(NC(=O)C3CCCCC3)C2=O)cc1 (configuration not stated) was tested, and the inhibition was 7.08% (inactive).
FC(F)(F)c1cccc(NC(=S)OC2CCC23CCC(c2ccccc2)CC3)c1 (configuration not stated) was tested, and the inhibition was -0.1% (inactive).
With CN(C)Cc1cn(-c2ccc(-c3noc4c3C(=O)N(CC(=O)N3CCOCC3)CC4)cc2)nn1 the inhibition was -16.7% (inactive).
In the case of Fc1ccccc1C(c1nnnn1Cc1ccc2c(c1)OCO2)N1CCN(Cc2ccccc2)CC1 (configuration not stated), the inhibition is reported as 0.65% (inactive).
For CCCCn1c(SCC(=O)N2CCC(C(=O)OCC)CC2)nc2cc(S(N)(=O)=O)ccc21, the inhibition was 0.98% (inactive).
For CCOC(=O)CNC(=O)/C=C/c1c(Cl)cccc1Cl, the inhibition was 0.18% (inactive).
With O=C(CC(=O)N/N=C\c1cccc(Cl)c1Cl)NCc1ccccc1 the inhibition was -0.34% (inactive).
COC(=O)c1cccc(Cn2ccc3ccc(-c4ccc5ccn(C(=O)c6ccccc6C)c5c4)cc32)c1 was tested, and the inhibition was -16.3% (inactive).
In the case of O=C(NC1CCC1)c1ccc(C#Cc2cccc(F)c2)c[n+]1[O-], the inhibition is reported as -0.74% (inactive).
In the case of Cc1ccc(CN2CC(C(=O)NNC(=O)Cn3ccc(C(F)(F)F)n3)CC2=O)cc1 (configuration not stated), the inhibition is reported as 2.76% (inactive).
O=C(CSc1nc2ccccc2n1Cc1ccccc1Cl)N/N=C\c1c[nH]c2ccccc12 was tested, and the inhibition was 1.37% (inactive).
With COc1ccc(C(N)c2csc(NC(=O)Nc3cccc(C(F)(F)F)c3)n2)cc1 (configuration not stated) the inhibition was 14.7% (active).
For COc1ccc(C(CNC(=O)c2cc(S(=O)(=O)Nc3cccc(C)c3)ccc2C)N2CCCC2)cc1 (configuration not stated), the inhibition was 11% (active).
For CCN(CC(=O)Nc1ccc(C)c(S(=O)(=O)N(C)C)c1)Cc1ccccc1, the inhibition was 0.58% (inactive).
With COc1ccc(C2CC=C(C(=O)O)C(c3ccccc3F)N2S(=O)(=O)c2ccc(C)cc2)cc1OC (configuration not stated) the inhibition was -0.05% (inactive).
With O=C(c1c[nH]c2ccccc12)N1CCC(Oc2cccnc2)CC1 the inhibition was 5.31% (inactive).
With O=C(c1ccncc1)N1CC[C@H]2[C@H](CCCN2Cc2ccc(F)cc2)C1 the inhibition was 2.52% (inactive).
Cc1cc(C(=O)NNC(=O)c2cccc(S(=O)(=O)N3CCOCC3)c2)c2ccccc2n1 was tested, and the inhibition was 1.34% (inactive).
CCCc1ccc(OCC(O)CN2CCN(C(=O)OCC)CC2)cc1 (configuration not stated) was tested, and the inhibition was 8.68% (inactive).
For O=C(NCc1cccs1)C1CCCN(S(=O)(=O)c2ccc([N+](=O)[O-])cc2)C1 (configuration not stated), the inhibition was 3.77% (inactive).
In the case of COc1ccc(N2CC(C(=O)N[C@@H](C)C(=O)N3CCCCC3)CC2=O)cc1 (some centres not stated), the inhibition is reported as -2.8% (inactive).
For O=C(Nc1cc(F)cc(F)c1)OC1CCC12CCC(c1ccccc1)CC2 (configuration not stated), the inhibition was 0% (inactive).
In the case of CC(C)CNS(=O)(=O)CC1NCCc2ccccc21 (configuration not stated), the inhibition is reported as 1.24% (inactive).
C=CCN(Cc1ccc2c(c1)OCO2)C(C#CC1CC1)C(C)(C)C (configuration not stated) was tested, and the inhibition was -0.25% (inactive).
C[C@H](C(=O)N(C)c1ccccc1)[C@@H](O)c1ccc2ccccc2c1 was tested, and the inhibition was 16.5% (active).
For Cc1ccccc1NC(=O)Cn1nnc(-c2ccccc2F)n1, the inhibition was 0.94% (inactive).
Cc1ccc(C(=O)N(Cc2ccccn2)CC2CCCO2)cc1 (configuration not stated) was tested, and the inhibition was 0.65% (inactive).
In the case of COCCCN(C(=S)Nc1c(C)cc(C)cc1C)C(C)c1ccncc1 (configuration not stated), the inhibition is reported as 12.6% (active).
